PubChem BioAssay AID602333 (Sanford-Burnham Center for Chemical Genomics, 2012)
Out of some 1,900 compounds screened, about 240 (13%) were called active.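 Rule for the calls: active = mean inhibition at least 40% at 20 µM, or signal 3 deviations below plate average, so some actives read negative; inactive = the rest.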 The entries come from a sample that favours actives as a whole.

Molecular target: Prothrombin (Bos taurus) (UniProt P00735)
Assay: blocking of thrombin cleavage of Ub4 substrate – biochemical, fluorescence polarization, single concentration, counter-screen for Rpn11 inhibitor project, confirmation (AID 602333);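 note: plate controls were thrombin with DMSO for no effect and buffer wells lacking thrombin for full effect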
Settings: bovine thrombin cleavage of Ub4-pepOG, at 20 µM, hits give high values

Sequence of Prothrombin (Bos taurus) (P00735 whole entry, looked up): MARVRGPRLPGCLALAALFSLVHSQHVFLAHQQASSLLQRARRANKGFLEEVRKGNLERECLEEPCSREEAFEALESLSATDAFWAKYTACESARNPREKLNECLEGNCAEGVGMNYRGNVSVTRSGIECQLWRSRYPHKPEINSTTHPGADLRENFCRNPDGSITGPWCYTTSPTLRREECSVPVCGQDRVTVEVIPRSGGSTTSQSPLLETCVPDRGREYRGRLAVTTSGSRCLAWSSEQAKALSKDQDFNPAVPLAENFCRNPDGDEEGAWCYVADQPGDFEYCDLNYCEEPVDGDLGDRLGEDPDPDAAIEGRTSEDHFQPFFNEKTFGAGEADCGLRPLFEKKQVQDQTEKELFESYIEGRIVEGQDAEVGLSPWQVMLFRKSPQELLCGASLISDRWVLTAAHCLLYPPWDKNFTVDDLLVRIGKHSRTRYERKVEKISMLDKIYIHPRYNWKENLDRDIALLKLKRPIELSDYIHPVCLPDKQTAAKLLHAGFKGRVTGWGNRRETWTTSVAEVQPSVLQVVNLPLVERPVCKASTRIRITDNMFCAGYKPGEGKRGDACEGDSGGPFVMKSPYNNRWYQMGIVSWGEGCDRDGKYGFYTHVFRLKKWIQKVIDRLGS

| SMILES | inhibition |
| --- | --- |
| CCN1C(=O)C(=Cc2c(C)n(CC(=O)NCC3CCCO3)c3ccccc23)C(=O)N(CC)C1=S (stereo not drawn) | 53.3% (active) |
| O=c1[nH]c(=O)n(Cc2ccccc2)c(O)c1/C=N/Nc1c(F)c(F)c(F)c(F)c1F | 12.8% (inactive) |
| Cc1cccc(N2C(=O)NC(=O)/C(=C\c3cnn(-c4ccccc4)c3)C2=O)c1 | 6.14% (inactive) |
